Results as given in PubChem BioAssay (EPA / NIEHS).
“And” between values parts separate entries of the source, which are not always exact repeats. Equal values may be shown once. Results filed as inconclusive are left out. More than one record can exist for a structure, and the calls need not agree. The source made the active and inactive calls. Rule for the calls: active = hit-call score of the fitted dose curve at least 0.9, where 1 is the maximum; inconclusive = response in the unintended direction; inactive = score below 0.9.

How the values were obtained:
[1] = target: rat Glutamate, NMDA Agonist Site (GluNMDA), Grin1 (gene 24408) (UniProt P35439); experiment: NVS_LGIC_rGluNMDA_Agonist: NovaScreen (NVS) Ligand-Gated Ion Channel Assay for rat Glutamate, NMDA Agonist Site (GluNMDA) (AID 2283327)
Summary of the method: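 Rat forebrain membranes, radioligand binding in the agonist-site protocol; 1 h after dosing; filter-based scintillation counting. Single-concentration duplicate screen at 25 uM, then concentration-response up to 50 uM for actives; gain-of-signal vs DMSO.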

[2] = target: human Peripheral-type Benzodiazepine Receptor (PBR), TSPO (gene 706) (UniProt P30536); experiment: NVS_MP_hPBR: NovaScreen (NVS) Membrane Protein Assay for human Peripheral-type Benzodiazepine Receptor (PBR) (AID 2283331);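 note: hits reduce radioligand binding relative to DMSO baseline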
human Peripheral-type Benzodiazepine Receptor (PBR), TSPO (gene 706), sequence (P30536 whole entry, looked up): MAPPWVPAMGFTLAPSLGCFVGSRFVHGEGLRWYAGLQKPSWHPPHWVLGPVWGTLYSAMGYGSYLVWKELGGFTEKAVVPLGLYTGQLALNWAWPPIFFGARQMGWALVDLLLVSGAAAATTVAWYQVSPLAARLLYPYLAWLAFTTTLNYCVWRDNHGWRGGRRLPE
Summary of the method: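 Scintillation counts of filter-bound radioligand served as read-out after 1 h chemical dosing of human colonic membrane preparations. Activity was scored as signal loss against DMSO; initial duplicates at 25 uM, confirmatory concentration series afterward.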

[3] = target: rat Glutamate, AMPA Site (AMPA), Gria1 (gene 50592) (UniProt P19490); experiment: NVS_LGIC_rAMPA: NovaScreen (NVS) Ligand-Gated Ion Channel Assay for rat Glutamate, AMPA Site (AMPA) (AID 2283324)
rat Glutamate, AMPA Site (AMPA), Gria1 (gene 50592), sequence (P19490 whole entry, looked up): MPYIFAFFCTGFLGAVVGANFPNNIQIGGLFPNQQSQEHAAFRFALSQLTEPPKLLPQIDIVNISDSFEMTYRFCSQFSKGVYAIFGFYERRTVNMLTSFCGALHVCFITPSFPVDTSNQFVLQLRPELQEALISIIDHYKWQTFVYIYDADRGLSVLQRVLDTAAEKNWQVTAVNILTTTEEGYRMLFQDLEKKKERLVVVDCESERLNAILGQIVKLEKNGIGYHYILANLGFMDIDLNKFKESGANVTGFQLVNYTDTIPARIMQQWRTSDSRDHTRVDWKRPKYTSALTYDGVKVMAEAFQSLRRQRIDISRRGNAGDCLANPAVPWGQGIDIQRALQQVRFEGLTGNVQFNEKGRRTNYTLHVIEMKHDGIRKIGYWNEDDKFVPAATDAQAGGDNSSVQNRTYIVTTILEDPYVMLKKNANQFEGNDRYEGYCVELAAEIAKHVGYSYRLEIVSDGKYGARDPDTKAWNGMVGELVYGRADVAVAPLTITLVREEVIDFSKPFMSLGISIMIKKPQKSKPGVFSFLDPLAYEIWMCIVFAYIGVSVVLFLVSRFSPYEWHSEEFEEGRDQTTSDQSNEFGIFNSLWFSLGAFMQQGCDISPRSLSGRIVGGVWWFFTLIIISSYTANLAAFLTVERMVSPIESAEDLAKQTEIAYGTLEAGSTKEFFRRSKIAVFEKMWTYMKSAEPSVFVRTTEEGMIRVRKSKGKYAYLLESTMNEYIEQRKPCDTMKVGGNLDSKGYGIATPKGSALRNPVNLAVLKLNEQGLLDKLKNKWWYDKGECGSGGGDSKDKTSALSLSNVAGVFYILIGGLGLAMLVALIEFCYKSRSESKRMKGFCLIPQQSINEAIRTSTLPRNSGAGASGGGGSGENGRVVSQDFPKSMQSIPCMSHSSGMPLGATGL
Summary of the method: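 Rat forebrain membranes; radioligand binding read 1 h after dosing by filtration and scintillation counting. Duplicate single-point screen at 25 uM, then concentration-response to 50 uM for threshold hits (e.g. 30% inhibition); loss of signal vs DMSO.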

[4] = target: rat Thyrotropin Releasing Hormone Receptor (TRH), Trhr (gene 25570) (UniProt Q01717); experiment: NVS_GPCR_rTRH: NovaScreen (NVS) G Protein-Coupled Receptor Assay for rat Thyrotropin Releasing Hormone Receptor (TRH) (AID 2283329);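 note: hit means lower bound tracer signal versus DMSO baseline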
rat Thyrotropin Releasing Hormone Receptor (TRH), Trhr (gene 25570), sequence (Q01717 whole entry, looked up): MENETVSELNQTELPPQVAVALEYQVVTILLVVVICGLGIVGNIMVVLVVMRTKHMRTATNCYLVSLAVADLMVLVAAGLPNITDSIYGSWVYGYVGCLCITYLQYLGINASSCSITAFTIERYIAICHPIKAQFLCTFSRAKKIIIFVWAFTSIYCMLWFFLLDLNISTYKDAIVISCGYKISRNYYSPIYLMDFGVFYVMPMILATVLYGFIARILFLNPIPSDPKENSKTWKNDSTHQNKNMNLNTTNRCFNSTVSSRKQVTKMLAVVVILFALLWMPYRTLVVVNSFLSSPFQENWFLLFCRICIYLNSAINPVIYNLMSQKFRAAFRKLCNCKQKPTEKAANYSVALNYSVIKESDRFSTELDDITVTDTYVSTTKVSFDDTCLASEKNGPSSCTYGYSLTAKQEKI
Summary of the method: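 Test compounds are screened at 25 uM in duplicate against radioligand binding in rat forebrain membranes, with active pairs followed up over a concentration range. Detection uses filter-based radiodetection after a 4 h exposure.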

[5] = target: rat Peripheral-type Benzodiazepine Receptor (PBR), Tspo (gene 24230) (UniProt P16257); experiment: NVS_MP_rPBR: NovaScreen (NVS) Membrane Protein Assay for rat Peripheral-type Benzodiazepine Receptor (PBR) (AID 2283335)
rat Peripheral-type Benzodiazepine Receptor (PBR), Tspo (gene 24230), sequence (P16257 whole entry, looked up): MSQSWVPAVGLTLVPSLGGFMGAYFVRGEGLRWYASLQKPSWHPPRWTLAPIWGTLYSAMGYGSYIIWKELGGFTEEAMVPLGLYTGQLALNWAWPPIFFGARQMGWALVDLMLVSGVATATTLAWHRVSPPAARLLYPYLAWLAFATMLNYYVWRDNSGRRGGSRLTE
Summary of the method: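 Radioligand displacement, rat kidney membrane prep, 1 h exposure, filter-based scintillation read; DMSO baseline, loss-of-signal scored. Primary screen at 25 uM in duplicate, actives followed up in concentration series.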

[6] = target: rat Glutamate, MK-801 Agonist Site (GluNMDA_MK801), Grin1 (gene 24408) (UniProt P35439); experiment: NVS_LGIC_rGluNMDA_MK801_Agonist: NovaScreen (NVS) Ligand-Gated Ion Channel Assay for rat Glutamate, MK-801 Agonist Site (GluNMDA_MK801) (AID 2283340)
Summary of the method: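 Radioligand binding at MK-801 site in rat forebrain membranes, 1.5 h incubation, filter-based scintillation counting. Initially 25 uM in duplicate; actives then run in concentration-response up to 50 uM, fitted for gain of signal versus DMSO.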

[7] = target: Sodium channel protein type 1 subunit alpha (Rattus norvegicus) (UniProt P04774); experiment: NVS_IC_rNaCh_site2: NovaScreen (NVS) Ion Channel Assay for rat Sodium Channel, Site 2 (NaCh) (AID 2283322);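 note: hit means loss of radioligand binding signal relative to DMSO so AC50 marks displacement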
Summary of the method: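 Membranes: rat forebrain. Format: competitive radioligand displacement, filter separation, scintillation readout, 1 h exposure. Primary screen in duplicate at 25 uM; actives retested in concentration series.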

[8] = target: human Androgen Receptor (AR), AR (gene 367) (UniProt P10275); experiment: NVS_NR_hAR: NovaScreen (NVS) Nuclear Receptor Binding Assay for human Androgen Receptor (AR) (AID 2283332)
Summary of the method: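 Radioligand competitive binding, scintillation read-out, in cell-free extract from LnCAP, measured 20 h after dosing. Screened first in duplicate at 25 uM, then concentration series for actives; activity fitted against DMSO.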

[9] = target: Voltage-gated inwardly rectifying potassium channel KCNH2 (Homo sapiens) (UniProt Q12809); experiment: NVS_IC_hKhERGCh: NovaScreen (NVS) Ion Channel Assay for human Potassium Channel ERG (KhERGCh) (AID 2283333)
Voltage-gated inwardly rectifying potassium channel KCNH2 (Homo sapiens), sequence (Q12809 whole entry, looked up): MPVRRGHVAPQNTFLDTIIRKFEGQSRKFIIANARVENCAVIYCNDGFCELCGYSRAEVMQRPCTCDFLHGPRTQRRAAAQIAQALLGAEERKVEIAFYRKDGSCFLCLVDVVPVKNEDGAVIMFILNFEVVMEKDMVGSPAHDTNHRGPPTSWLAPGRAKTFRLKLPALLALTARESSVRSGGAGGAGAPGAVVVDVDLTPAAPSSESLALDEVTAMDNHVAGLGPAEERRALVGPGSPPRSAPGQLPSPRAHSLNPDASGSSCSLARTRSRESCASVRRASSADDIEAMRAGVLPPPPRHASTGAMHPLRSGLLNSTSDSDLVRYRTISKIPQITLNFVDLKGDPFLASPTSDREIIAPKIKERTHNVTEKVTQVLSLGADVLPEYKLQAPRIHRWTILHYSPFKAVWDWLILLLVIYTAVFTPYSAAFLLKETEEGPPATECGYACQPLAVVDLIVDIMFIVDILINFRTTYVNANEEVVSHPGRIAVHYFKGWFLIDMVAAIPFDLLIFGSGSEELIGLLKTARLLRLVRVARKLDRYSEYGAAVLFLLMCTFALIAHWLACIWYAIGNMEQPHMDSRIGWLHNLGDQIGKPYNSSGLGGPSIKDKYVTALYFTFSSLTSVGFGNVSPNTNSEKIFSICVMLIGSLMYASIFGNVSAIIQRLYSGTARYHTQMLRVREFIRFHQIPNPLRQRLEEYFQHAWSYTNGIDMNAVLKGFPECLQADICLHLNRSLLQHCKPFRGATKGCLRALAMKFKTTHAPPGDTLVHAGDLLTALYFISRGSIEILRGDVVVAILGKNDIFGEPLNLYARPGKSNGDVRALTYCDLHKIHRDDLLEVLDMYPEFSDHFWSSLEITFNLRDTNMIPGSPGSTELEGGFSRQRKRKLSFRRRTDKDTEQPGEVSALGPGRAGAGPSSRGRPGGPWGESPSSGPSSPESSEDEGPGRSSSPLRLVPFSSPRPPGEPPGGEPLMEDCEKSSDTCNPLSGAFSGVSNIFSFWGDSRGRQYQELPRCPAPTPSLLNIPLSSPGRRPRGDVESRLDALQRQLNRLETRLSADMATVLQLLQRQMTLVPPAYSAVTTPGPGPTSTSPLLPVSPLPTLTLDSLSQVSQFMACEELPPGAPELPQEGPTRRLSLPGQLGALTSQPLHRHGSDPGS
Summary of the method: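 Cell-free radioligand competition binding on hERG protein extracted from CHO cells, read by filter-based scintillation counting 0.75 h after dosing. Primary screen at 25 uM in duplicate, actives followed in concentration series. Signal loss fitted versus DMSO.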

[10] = tested on: guinea pig Histamine Receptor (H2), gene 100729734; experiment: NVS_GPCR_gH2: NovaScreen (NVS) G Protein-Coupled Receptor Assay for guinea pig Histamine Receptor (H2) (AID 2283342)
Summary of the method: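 Radioligand displacement on guinea pig striatal membranes, 1 h after dosing, filter-based scintillation counting; loss of signal versus DMSO. Single-point screen at 25 uM in duplicate, then concentration-response up to 50 uM.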

[11] = target: rat Gamma-Aminobutyric Acid Type A Receptor, Non-Selective (GABAR-NonSelective), Gabra1 (gene 29705) (UniProt P62813); experiment: NVS_LGIC_rGABAR_NonSelective: NovaScreen (NVS) Ligand-Gated Ion Channel Assay for rat Gamma-Aminobutyric Acid Type A Receptor, Non-Selective (GABAR-NonSelective) (AID 2283326)
rat Gamma-Aminobutyric Acid Type A Receptor, Non-Selective (GABAR-NonSelective), Gabra1 (gene 29705), sequence (P62813 whole entry, looked up): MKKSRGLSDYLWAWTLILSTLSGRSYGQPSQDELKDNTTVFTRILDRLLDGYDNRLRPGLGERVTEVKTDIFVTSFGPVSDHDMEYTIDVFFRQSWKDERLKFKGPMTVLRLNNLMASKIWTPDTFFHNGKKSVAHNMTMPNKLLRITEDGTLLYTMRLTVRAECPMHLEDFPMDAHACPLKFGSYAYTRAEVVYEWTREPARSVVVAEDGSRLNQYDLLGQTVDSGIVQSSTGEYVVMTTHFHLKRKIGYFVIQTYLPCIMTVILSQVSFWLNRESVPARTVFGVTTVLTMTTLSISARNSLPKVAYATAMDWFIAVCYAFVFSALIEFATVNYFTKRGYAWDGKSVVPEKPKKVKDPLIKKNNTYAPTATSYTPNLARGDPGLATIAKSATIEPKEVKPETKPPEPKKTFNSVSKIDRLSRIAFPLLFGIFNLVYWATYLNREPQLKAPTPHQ
Summary of the method: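 Radioligand displacement on rat whole-brain extract, 1 h, filter scintillation readout; signal loss fitted versus DMSO. Primary screen in duplicate at 25 uM; hits (e.g. ≥30% inhibition) retested in concentration-response up to 50 uM.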

[12] = target: bovine Gamma-Aminobutyric Acid Type A Receptor BDZ, alpha 5 site (GABARa5), GABRA5 (gene 523515) (UniProt Q08E50); experiment: NVS_LGIC_bGABARa5: NovaScreen (NVS) Ligand-Gated Ion Channel Assay for bovine Gamma-Aminobutyric Acid Type A Receptor BDZ, alpha 5 site (GABARa5) (AID 2283323)
bovine Gamma-Aminobutyric Acid Type A Receptor BDZ, alpha 5 site (GABARa5), GABRA5 (gene 523515), sequence (Q08E50 whole entry, looked up): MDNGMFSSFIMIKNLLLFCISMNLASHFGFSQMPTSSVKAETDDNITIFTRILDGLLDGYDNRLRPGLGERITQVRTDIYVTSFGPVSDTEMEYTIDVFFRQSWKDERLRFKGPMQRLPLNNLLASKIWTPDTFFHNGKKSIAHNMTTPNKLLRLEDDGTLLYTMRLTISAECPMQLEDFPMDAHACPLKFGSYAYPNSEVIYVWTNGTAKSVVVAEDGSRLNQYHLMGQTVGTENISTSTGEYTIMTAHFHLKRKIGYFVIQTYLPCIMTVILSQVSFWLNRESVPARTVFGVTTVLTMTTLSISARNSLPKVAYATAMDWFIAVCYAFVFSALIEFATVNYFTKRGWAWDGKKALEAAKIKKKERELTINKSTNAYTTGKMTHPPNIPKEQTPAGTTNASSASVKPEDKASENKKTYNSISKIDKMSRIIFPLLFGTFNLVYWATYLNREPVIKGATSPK
Summary of the method: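 Radioligand competitive displacement binding on bovine hippocampal membranes, read 1 hr after dosing by filter-based scintillation counting. Primary screen at 25 uM in duplicate; actives (e.g. ≥30% inhibition) then run in concentration-response up to 50 uM.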

[13] = NVS_IC_rCaDHPRCh_L: NovaScreen (NVS) Ion Channel Assay for rat Calcium Channel, Type L, Dihydropyridine Site (CaDHPRCh_L) (AID 2283320)
Summary of the method: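 Radioligand binding to dihydropyridine site on rat cortical membranes, filter-based scintillation counting, 1 h after dosing. Screened in duplicate at 25 uM; actives rerun in concentration-response up to 50 uM. Loss of signal versus DMSO baseline.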

[14] = target: bovine Gamma-Aminobutyric Acid Type A Receptor BDZ, alpha 1 site (GABARa1), GABRA1 (gene 780973) (UniProt P08219); experiment: NVS_LGIC_bGABARa1: NovaScreen (NVS) Ligand-Gated Ion Channel Assay for bovine Gamma-Aminobutyric Acid Type A Receptor BDZ, alpha 1 site (GABARa1) (AID 2283321)
bovine Gamma-Aminobutyric Acid Type A Receptor BDZ, alpha 1 site (GABARa1), GABRA1 (gene 780973), sequence (P08219 whole entry, looked up): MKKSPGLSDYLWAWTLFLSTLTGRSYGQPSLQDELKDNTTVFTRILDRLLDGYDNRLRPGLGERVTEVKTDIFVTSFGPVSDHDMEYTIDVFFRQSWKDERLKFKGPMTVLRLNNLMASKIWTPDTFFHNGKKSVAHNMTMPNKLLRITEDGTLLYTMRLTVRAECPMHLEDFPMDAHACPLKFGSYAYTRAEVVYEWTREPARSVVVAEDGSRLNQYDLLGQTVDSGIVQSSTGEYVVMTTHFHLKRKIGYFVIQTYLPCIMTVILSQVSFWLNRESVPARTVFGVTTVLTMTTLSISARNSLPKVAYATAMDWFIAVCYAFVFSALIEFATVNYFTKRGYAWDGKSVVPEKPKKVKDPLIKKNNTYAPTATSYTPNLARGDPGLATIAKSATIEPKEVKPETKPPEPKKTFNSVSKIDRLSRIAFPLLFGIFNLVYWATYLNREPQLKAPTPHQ
Summary of the method: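 Radioligand competition binding on bovine cortical membranes, 0.75 h, filter-based scintillation counting. Primary single concentration 25 uM in duplicate; actives rerun in concentration-response to 50 uM max. Loss of signal fitted versus DMSO.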

[15] = NVS_IC_rCaBTZCHL: NovaScreen (NVS) Ion Channel Assay for Calcium Channel, Type L, Benzothiazepine Site (CaBTZCHL) (AID 2283337)
Summary of the method: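 Radioligand binding to the benzothiazepine site of L-type Ca channels in rat cortical membranes (cell-free), 1.5 h after dosing; filter-based scintillation counting. Loss of signal relative to DMSO baseline; primary single-concentration screen at 25 uM, actives then run in concentration series.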

[16] = target: rat Oxytocin Receptor (OXT), Oxtr (gene 25342) (UniProt P70536); experiment: NVS_GPCR_rOXT: NovaScreen (NVS) G Protein-Coupled Receptor Assay for rat Oxytocin Receptor (OXT) (AID 2283330)
rat Oxytocin Receptor (OXT), Oxtr (gene 25342), sequence (P70536 whole entry, looked up): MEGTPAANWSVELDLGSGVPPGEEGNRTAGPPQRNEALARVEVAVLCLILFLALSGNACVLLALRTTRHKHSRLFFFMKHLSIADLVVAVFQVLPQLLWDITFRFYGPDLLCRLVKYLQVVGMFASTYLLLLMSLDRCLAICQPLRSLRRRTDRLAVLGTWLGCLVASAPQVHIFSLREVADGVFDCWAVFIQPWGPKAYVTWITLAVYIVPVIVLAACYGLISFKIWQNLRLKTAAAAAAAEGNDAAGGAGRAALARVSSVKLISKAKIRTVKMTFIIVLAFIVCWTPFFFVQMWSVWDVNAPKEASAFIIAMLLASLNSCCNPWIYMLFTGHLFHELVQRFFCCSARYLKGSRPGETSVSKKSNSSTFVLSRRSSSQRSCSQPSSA
Summary of the method: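 Radioligand displacement on rat uterine membranes, 1 h incubation, filter-based scintillation counting. Chemicals were screened in duplicate at 25 uM, and those passing threshold were retested in concentration-response up to 50 uM. Loss of binding was fitted versus DMSO.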

SMILES: COc1nc(C)nc(NC(=O)NS(=O)(=O)c2ccccc2CCC(F)(F)F)n1
- outcome [1]: inactive

SMILES: CCON=C(CC)C1=C(O)CC(c2c(C)cc(C)cc2C)CC1=O (centres undefined)
- outcome [2]: inactive

SMILES: CNC(=S)S
- outcome [3]: inactive
- outcome [4]: inactive
- outcome [2]: inactive
- outcome [5]: inactive
- outcome [6]: inactive

SMILES: CCCC1COC(Cn2cncn2)(c2ccc(Cl)cc2Cl)O1 (centres undefined)
- AC50 [7]: 25 µM (active)
- AC50 [2]: 17.3 µM (active)
- AC50 [8]: 18.1 µM (active)
- outcome [9]: inactive
- AC50 [5]: 12.3 µM (active)
- outcome [10]: inactive

SMILES: CCOc1cc(Oc2ccc(C(F)(F)F)cc2Cl)ccc1[N+](=O)[O-]
- outcome [4]: inactive

SMILES: C=CCC1=C(C)C(OC(=O)C2C(C=C(C)C)C2(C)C)CC1=O (centres undefined)
- AC50 [11]: 7.41 µM (active) and 66.1 nM (active)
- outcome [2]: inactive
- outcome [5]: inactive
- outcome [10]: inactive

SMILES: N#CC(CCc1ccc(Cl)cc1)(Cn1cncn1)c1ccccc1 (centres undefined)
- outcome [12]: inactive
- outcome [10]: inactive

SMILES: COc1ccc(C(c2ccc(OC)cc2)C(Cl)(Cl)Cl)cc1
- outcome [13]: inactive
- outcome [12]: inactive
- outcome [3]: inactive
- outcome [2]: inactive
- outcome [5]: inactive

SMILES: C=CCC1=C(C)[C@@H](OC(=O)[C@@H]2[C@@H](C=C(C)C)C2(C)C)CC1=O
- outcome [11]: inactive
- AC50 [2]: 25 µM (active)
- AC50 [5]: 37.7 µM (active)

SMILES: N#Cc1nn(-c2c(Cl)cc(C(F)(F)F)cc2Cl)c(N)c1S(=O)C(F)(F)F (centres undefined)
- outcome [4]: inactive

SMILES: COc1nc(C)nc(NC(=O)NS(=O)(=O)c2ccccc2Cl)n1
- outcome [14]: inactive

SMILES: C#CCOS(=O)OC1CCCCC1Oc1ccc(C(C)(C)C)cc1 (centres undefined)
- AC50 [13]: 37.4 µM (active)
- AC50 [2]: 18.2 µM (active)
- AC50 [5]: 14.5 µM (active)

SMILES: OC(c1ccc(Cl)cc1)(c1cncnc1)c1ccccc1Cl (centres undefined)
- AC50 [13]: 19 µM (active)
- AC50 [7]: 5.79 µM (active)
- outcome [4]: inactive
- outcome [2]: inactive
- outcome [9]: inactive
- AC50 [5]: 4.89 µM (active)
- outcome [15]: inactive

SMILES: Oc1ccccc1-c1ccccc1
- outcome [7]: inactive
- outcome [4]: inactive
- outcome [2]: inactive
- outcome [5]: inactive

SMILES: C=CC1(C)OC(=O)N(c2cc(Cl)cc(Cl)c2)C1=O (centres undefined)
- outcome [16]: inactive
- outcome [2]: inactive
- AC50 [5]: 2.19 µM (active) and 1.01 µM (active) and 693 nM (active)
- outcome [5]: inactive

SMILES: N#Cc1cc(Br)c(O)c(Br)c1
- outcome [11]: inactive
